# According to paper PMC4336329 (PLoS ONE, 2015):
# Screen size: about 310,000 compounds; about 14,000 (4.5%) showed an effect of 50% or more. The effect is printed as a negative number. The full list was thinned out, with strong results kept by preference.
# Target: human ether-à-go-go-related gene (hERG) potassium channel (human, UniProt Q12809)
# Experiment: primary screen, population patch clamp on CHO cells stably expressing hERG; higher = less effect of the substance
# 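Also: peak tail current of the secondary pulse compared with the same well before compound.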
# human ether-à-go-go-related gene (hERG) potassium channel, sequence (Q12809 whole entry, looked up): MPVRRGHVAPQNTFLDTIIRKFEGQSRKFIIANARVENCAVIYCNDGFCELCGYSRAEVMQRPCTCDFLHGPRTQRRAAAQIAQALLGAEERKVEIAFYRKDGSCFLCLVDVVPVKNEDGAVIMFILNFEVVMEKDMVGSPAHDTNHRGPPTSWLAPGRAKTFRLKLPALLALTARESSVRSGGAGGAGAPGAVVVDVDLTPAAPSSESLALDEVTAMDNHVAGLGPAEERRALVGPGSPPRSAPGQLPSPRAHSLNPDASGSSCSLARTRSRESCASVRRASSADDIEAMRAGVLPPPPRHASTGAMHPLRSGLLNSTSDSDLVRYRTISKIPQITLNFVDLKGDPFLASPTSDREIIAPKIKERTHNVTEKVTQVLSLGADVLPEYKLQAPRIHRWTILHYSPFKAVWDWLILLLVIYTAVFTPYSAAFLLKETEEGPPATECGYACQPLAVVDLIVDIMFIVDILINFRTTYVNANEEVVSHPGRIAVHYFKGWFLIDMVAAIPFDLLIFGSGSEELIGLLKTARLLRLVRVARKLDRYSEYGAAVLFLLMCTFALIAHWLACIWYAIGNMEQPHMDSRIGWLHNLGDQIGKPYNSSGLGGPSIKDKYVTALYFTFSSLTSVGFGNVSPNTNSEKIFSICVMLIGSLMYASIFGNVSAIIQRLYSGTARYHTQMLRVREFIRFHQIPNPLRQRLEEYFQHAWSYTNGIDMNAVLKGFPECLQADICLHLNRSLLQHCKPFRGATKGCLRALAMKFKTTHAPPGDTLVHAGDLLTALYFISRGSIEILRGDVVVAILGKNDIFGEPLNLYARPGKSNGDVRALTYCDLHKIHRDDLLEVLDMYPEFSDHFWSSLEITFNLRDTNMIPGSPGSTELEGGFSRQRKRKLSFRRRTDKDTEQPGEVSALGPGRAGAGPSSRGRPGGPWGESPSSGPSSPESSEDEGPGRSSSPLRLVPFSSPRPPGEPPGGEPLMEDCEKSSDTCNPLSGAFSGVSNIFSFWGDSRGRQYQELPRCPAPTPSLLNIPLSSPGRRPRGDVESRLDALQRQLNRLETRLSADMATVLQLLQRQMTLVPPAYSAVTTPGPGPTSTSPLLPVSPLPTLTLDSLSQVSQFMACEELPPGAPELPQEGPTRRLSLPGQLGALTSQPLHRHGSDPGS
row,SMILES,"hERG current change (%, negative = inhibition) at 10uM [%]"
1,CCCc1nn2c(=O)cc(CSCC(=O)Nc3ccc(F)cc3)nc2s1,-1.51
2,COc1ccc(OC)c(-c2nc(C(=O)NCCCN3CCOCC3)cc3c2[nH]c2ccccc23)c1,-65.7
3,O=C(CCl)NNc1nc(-c2ccccc2)c2cc(Cl)ccc2n1,1.46
4,O=C(CSc1nnc(NC(=O)c2ccc(F)cc2F)s1)NC1CCCC1,17.7
5,COc1ccc(OC)c(C(c2nnnn2Cc2ccccc2)N2CCN(C)CC2)c1.Cl (centres unmarked),3.17
6,Cc1cccc(N(CC(O)CN(C)C)S(=O)(=O)c2ccccc2)c1.Cl (centres unmarked),-63
7,Cc1occc1-c1nnc(SCC(=O)NC(C)(C)C)n1C(C)c1ccccc1 (centres unmarked),-11.8
8,O=c1cc(CN2CCc3ccccc32)c2ccc(O)cc2o1,-0.218
9,COC(=O)[C@H](Cc1ccccc1)NC(=O)N1CCCCCC1,13.5
10,O=C(Nc1ccnn1C1CCN(CCCC2CCCC2)CC1)c1ccccc1,-73.1
11,COc1ccc(NC(=O)N2CCc3ccccc3C2)cc1OC,11.3
12,Cc1ccc2[nH]c3c(c2c1)CN(C(=O)CN1CCCCC1)CC3,-31.8
13,O=C(NC(=O)N1CCN(c2ccc([N+](=O)[O-])cn2)CC1)c1ccccc1F,-24.5
14,CC(NS(=O)(=O)c1ccc(CCC(=O)NCc2cccnc2)cc1)c1ccccc1 (centres unmarked),-1.35
15,O=C(CSc1nnc(-c2ccco2)o1)NC1CC2CCC1C2 (centres unmarked),-2.05
16,COC(=O)c1ccccc1NC(=O)c1cc[n+](C)cc1,11.8
17,Cc1csc(NC(=O)CSc2nnc(-c3cccs3)n2C)n1,-60.5
18,COc1cccc(NC(=O)CN(C)C(=O)CCCNC(=O)c2ccc(Cl)cc2)c1,-46.5
19,CCCCn1nnnc1SCC(=O)NNC(=O)C1CCCCC1,-1.79
20,COc1ccc(/C=N/NC(=O)c2ccco2)cc1Cn1nc(C)cc1C,-2.47
21,Cc1cc(/C=C(\C#N)C(=O)O)c(C)n1CCC(C)C,10.5
22,COc1cccc(NC(=O)CN(C)C(C)C(=O)Nc2ccc(C#N)cc2)c1 (centres unmarked),-59.3

row,SMILES,"hERG current change (%, negative = inhibition) at 10uM [%]"
1,O=C(NCCCn1ccnc1)c1cc(-c2ccncc2)nc2ccccc12,-56.3
2,O=C(COc1ccccc1)Nc1ccccc1C(=O)NCc1ccco1,-6.63
3,CC(C)N1C(=O)N(c2cccc(Cl)c2)C(C)(O)CC1(C)C (centres unmarked),17.5
4,O=C(NCC(c1ccco1)N1CCc2ccccc2C1)c1ccc(Cl)c([N+](=O)[O-])c1 (centres unmarked),-55.5
5,NS(=O)(=O)c1cccc(-n2cnnn2)c1,-6.93
6,Cc1ccc(-c2ccc(=O)n(CC(=O)NCCN(CC(C)C)CC(C)C)n2)cc1,-16.3
7,CCOc1ccc(N(C(=O)c2cnsn2)C(C(=O)NC2CCCCC2)c2ccncc2)cc1 (centres unmarked),-69.4
8,CC(c1nnc(SCC(=O)N2CC(=O)Nc3ccccc32)n1Cc1ccccc1)N(C)C (centres unmarked),5.73
9,COc1ccc(NS(=O)(=O)c2cccc(C(=O)NCC(c3ccc(OC)cc3)N3CCOCC3)c2)cc1 (centres unmarked),-26.1
10,CCn1c(C)nc2cc(C(=O)N/N=C/c3ccccc3C)ccc21,-12.8
11,O=C(Nc1cccc(S(=O)(=O)N2CCCCC2)c1)Nc1ccc(Cl)cc1Cl,7.77
12,O=S(=O)(c1ccc(Cl)cc1Cl)N1CCCC1c1cccnc1 (centres unmarked),7.32
13,CN1CCN(C(=O)C(C(=O)c2ccc(F)cc2)n2ccccc2=O)CC1 (centres unmarked),-1.24
14,Cc1ccc(-n2cc(CCCCCCCCC(=O)O)nn2)cc1,-12.3
15,Cc1ccc(N2CCN(C(=O)c3cccc([N+](=O)[O-])c3)CC2)cc1Cl,-19.1
16,COc1ccc2nc(C)c3cc(C)oc3c2c1,-15.5
17,Cc1cc(C)cc(C(=O)N(CCc2ccccc2)C2CC3CCC(C2)N3C)c1.Cl (centres unmarked),-56.5
18,N=c1c2c3c(sc2ncn1Nc1ccccc1)CCC3,-29.6
19,CCCCNC(=O)CCC(=O)N1CCN(C(c2ccccc2)c2ccccc2)CC1.Cl,-7.34
20,Cc1cc(C)nc(N/N=C/c2cn[nH]c2-c2ccccc2)n1,-6.34
21,Cc1nc(SCC(=O)NC2CC2)c2c(C)c(C)sc2n1,6.21
22,COC(=O)C(NNc1ccc(F)cc1)(NC(=O)c1ccccc1)C(F)(F)F (centres unmarked),-3.67
